# An excerpt weighted towards active compounds, which were near 5.2% of everything screened.
# PostGolgi ctrl – inhibits growth of the yeast control strain | inhibition, % at 10 µM | hit rate 5% among 98,000 | efflux-deficient yeast background strain, growth absorbance A615, 16 h
# PostGolgi yeast – growth inhibition of a yeast mutant, post-Golgi transport screen; post-Golgi transport phenotypic cell assay; inhibition, % at 10 µM; hit rate 0.9% among 98,000;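 note: yeast cells grown in 1536-well plates; yeast grown about 18 h at 30C before absorbance read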
# Candida biofilm – kills Candida albicans biofilms. C. albicans biofilm + clotrimazole, Alamar Blue. inhibition, % at 6 µM. hit rate 0.14% among 85,000;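 active = inhibition above 20%; inactive = inhibition below 20%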;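 note: preformed 24 hr biofilms exposed to compound for 48 hr; 0% = biofilm without compound and 100% = blank killed by clotrimazole plus chlorhexidine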
# EphB4 ephrin blk – EphB4-ephrin-B2 interaction antagonism; inhibition, % at 7 µM; AID 720; hit rate 0.15% among 97,000; P54760; EphB4 LBD / TNYL-RAW-Alexa532 peptide, fluorescence polarization;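 active = inhibition above the screen-wide mean inhibition plus 3 SD, cut at about 15% in these data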;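 note: 0% = DMSO wells and 100% = excess unlabeled TNYL-RAW peptide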
# Target sequence (P54760 whole entry, looked up, the tested form may be a part): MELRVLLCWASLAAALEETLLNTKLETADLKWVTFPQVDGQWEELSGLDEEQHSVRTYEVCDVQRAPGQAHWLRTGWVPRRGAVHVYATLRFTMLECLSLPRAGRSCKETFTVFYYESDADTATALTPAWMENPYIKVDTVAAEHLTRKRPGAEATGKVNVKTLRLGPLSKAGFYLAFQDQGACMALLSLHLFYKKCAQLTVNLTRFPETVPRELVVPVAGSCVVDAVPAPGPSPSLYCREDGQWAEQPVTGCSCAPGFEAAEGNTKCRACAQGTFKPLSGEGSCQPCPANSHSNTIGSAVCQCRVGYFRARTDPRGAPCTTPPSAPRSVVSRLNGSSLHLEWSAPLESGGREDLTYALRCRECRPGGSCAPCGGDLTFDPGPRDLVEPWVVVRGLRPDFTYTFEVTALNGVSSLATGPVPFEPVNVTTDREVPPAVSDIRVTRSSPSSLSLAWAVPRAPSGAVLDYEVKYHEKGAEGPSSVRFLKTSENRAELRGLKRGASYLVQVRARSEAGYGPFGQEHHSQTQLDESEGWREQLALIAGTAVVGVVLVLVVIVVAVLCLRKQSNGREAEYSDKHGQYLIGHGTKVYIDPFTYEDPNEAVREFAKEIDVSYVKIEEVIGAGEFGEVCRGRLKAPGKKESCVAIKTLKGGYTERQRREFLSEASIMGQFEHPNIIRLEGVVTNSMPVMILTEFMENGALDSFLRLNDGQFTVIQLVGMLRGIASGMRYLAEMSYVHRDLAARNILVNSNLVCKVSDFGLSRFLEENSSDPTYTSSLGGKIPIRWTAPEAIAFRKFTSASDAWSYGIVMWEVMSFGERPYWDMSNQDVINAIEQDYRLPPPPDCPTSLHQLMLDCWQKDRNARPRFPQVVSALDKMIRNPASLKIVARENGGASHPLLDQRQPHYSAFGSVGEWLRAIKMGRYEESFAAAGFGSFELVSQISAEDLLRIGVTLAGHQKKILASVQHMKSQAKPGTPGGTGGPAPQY
# An asterisk follows results filed as active; x = not tested or not shown. Cut-off read from the data, not from the text of the source, unless noted: active = inhibition above about 30%; inactive = the rest.
SMILES,PostGolgi ctrl,PostGolgi yeast,Candida biofilm,EphB4 ephrin blk
O=C(Nc1ccc(F)cc1)N(CCCN1CCOCC1)Cc1cc2cc3c(cc2[nH]c1=O)OCCO3,40*,2,10,1
CCC(=O)N1CCc2cc(Br)cc(S(=O)(=O)N3CCCCCC3)c21,36*,8,4,-2
Cn1c2ccc(Cl)cc2c2nc3ccccc3nc21,6,38*,3,-5
O=C1CCCN1CCCN1C(=O)N[C@@H](Cc2ccccc2)C1=O,35*,8,-2,8
O=C(NCCc1ccc(Cl)cc1)C1CCN(S(=O)(=O)N2CCC3(CC2)OCCO3)CC1,-2,1,x,3
COc1ccccc1Nc1nc(-c2cccs2)cs1,52*,4,8,2
Cc1c(C(=O)NCC2COc3ccccc3O2)oc2ccc(S(=O)(=O)N3CCOCC3)cc12 (stereo not drawn),2,-11,6,7
Cc1cc(/C=C(/C#N)C(=O)Nc2ccccc2)c(C)n1-c1cccnc1,16,4,x,0
COc1ccc(S(=O)(=O)n2nc(-c3cc(OC)c(OC)c(OC)c3)cc2N)cc1OC,5,6,-1,x
CCOC(=O)c1oc2ccccc2c1N,3,6,9,0
Cc1ccc(S(=O)(=O)/C(C#N)=C/c2c[nH]c3ccccc23)cc1,68*,0,x,-2
Cc1cccc(C)c1N(CC(=O)Nc1cc(Cl)ccc1Oc1ccccc1)S(C)(=O)=O,50*,3,x,5
CCc1c(C)c(C#N)c2nc3ccccc3n2c1NCCN(C)C,42*,-5,5,-3
c1cncc(-c2noc(-c3cccc4ccccc34)n2)c1,6,-2,5,-2
CCOC(=O)CSc1nc(N)c(C#N)c(CC(C)C)c1C#N,40*,1,10,7
N=c1c2c(-c3ccccc3)c(-c3ccccc3)oc2ncn1CCN1CCOCC1,72*,1,8,-3
Cc1nnc(SC(=O)N2c3ccccc3Sc3ccccc32)s1,75*,13,x,x
Fc1cccc(Cl)c1CSc1nnc(COc2cccc3cccnc23)o1,62*,4,5,3
Cc1ccc(/C=N/n2c(COc3ccccc3)n[nH]c2=S)s1,9,1,x,4
Cc1cccc(C)c1OCC(=O)N=Nc1c(O)[nH]c2ccc(Br)cc12,38*,1,5,4
O=C(CSCc1nc2ccccc2[nH]1)N1CCN(c2cccc(Cl)c2)CC1,24,-5,-3,6
COc1cc(NC(=O)CC2NCCNC2=O)cc(OC)c1 (stereo not drawn),7,-1,x,4
COc1ccc(-c2cc(C(F)(F)F)nc(-n3cc(Cl)cn3)n2)cc1,41*,12,-3,1
COc1ccccc1OC(C)c1nnc(SCC(=O)Nc2c(C)n(C)n(-c3ccccc3)c2=O)n1-c1ccccc1 (stereo not drawn),4,-10,x,-3
Cc1ccc(OCC(=O)N2CCCCC2)c(Br)c1,4,0,7,4
SMILES,PostGolgi ctrl,PostGolgi yeast,Candida biofilm,EphB4 ephrin blk
Cc1ccc(Sc2nc3c(c(=O)[nH]c(=O)n3C)n2CCc2ccccc2)cc1,35*,-15,14,4
Cc1ccccc1C(=O)NNC(=O)c1ccc(F)cc1,-1,-1,x,-2
CCc1c(C)nc2cc(-c3cc(OC)cc(OC)c3)nn2c1N1CCCC1,43*,1,7,0
O=C(/C=C/c1ccc(Cl)cc1)N1CCN(c2ccc(Cl)cc2[N+](=O)[O-])CC1,93*,-14,x,4
CSc1cccc(NC(=O)CN(c2cc(C)ccc2C)S(C)(=O)=O)c1,5,1,5,-10
COc1cccc(-c2nn(C)c3sc(C(=O)NCc4ccc(C)cc4)cc23)c1,25,-8,-1,0
O=C(CSc1c[nH]c2ccccc12)N1CCCc2ccccc21,31*,5,3,-10
Cc1ccc(OCCn2cc(Br)c(=O)[nH]c2=O)cc1,11,-8,1,4
Cc1cc(C(c2ccc(C)o2)c2ccc(C)o2)c(O)c([N+](=O)[O-])c1,19,0,78*,-7
CCc1cc2cc(C)cc(C)c2nc1SCC(=O)N1CCN(C(=O)c2ccco2)CC1,24,18,8,7
COc1cccc(C2C(=O)N(C3CCCCC3)CC(=O)N2Cc2ccc(F)cc2)c1 (stereo not drawn),6,-10,4,8
CCN1CCN(C(C)C(=O)Nc2c(C)n(C)n(-c3ccccc3)c2=O)CC1 (stereo not drawn),5,4,4,-4
CCOC(=O)C1=C(C)NC(=O)NC1c1cccc(OC)c1OCc1ccccc1Cl (stereo not drawn),4,8,-2,-3
COc1cc(NS(=O)(=O)c2ccc(C)c(C)c2)c(OC)cc1Cl,47*,-7,8,-2
CCc1oc2ccccc2c1C(=O)CCN1CCCCC1,36*,5,-1,-1
COc1ccc(S(=O)(=O)N2CCCC(C(=O)Nc3ccc(OC)c(OC)c3)C2)cc1 (stereo not drawn),39*,12,10,-1
Cc1cc(-n2ccc(=O)[nH]c2=O)nc(-c2ccccc2)n1,31*,1,9,-7
Cc1nc(-c2cccc(S(=O)(=O)N3CCC(C)CC3)c2)cs1,38*,-7,0,4
N#Cc1cccc(NC(=O)NCCc2c[nH]c3ccccc23)c1,x,x,7,x
Cc1ccc(C)c(C(=O)N(Cc2nc(-c3ccc(Cl)cc3)no2)C(C)C)c1,32*,-1,13,-1
O=C1N2c3ccccc3CCc3cccc(c32)C1(O)C(F)(F)F (stereo not drawn),50*,1,x,0
Clc1ccccc1OCc1nnc(-c2ccccc2Br)o1,14,8,0,-6
COc1cccc(-c2nn3c(-c4cccc(C)c4)nnc3s2)c1,44*,1,-5,x
CCN1c2ccccc2-c2nc3ccccc3n2C1c1ccccn1 (stereo not drawn),40*,-9,x,0
CS(=O)(=O)N(CC(O)CON=C1c2ccccc2-c2ccccc21)c1ccc(F)cc1 (stereo not drawn),1,0,8,-3
SMILES,PostGolgi ctrl,PostGolgi yeast,Candida biofilm,EphB4 ephrin blk
Cc1cccc(NC(=O)c2ccccc2OCC(=O)c2ccccc2)c1,30*,-4,x,-6
Cn1c(=O)c2ncn(CC(=O)NCCOc3ccccc3)c2n(C)c1=O,1,30*,7,-8
Cc1ccc(CN2CC34C=CC(O3)C(C(=O)NCc3ccc5c(c3)OCO5)C4C2=O)cc1 (stereo not drawn),5,-2,-1,-1
CCn1c(=O)c2c(n3cnnc13)-c1ccccc1CC21CCCCC1,56*,28,9,-3
Cc1nn(-c2cc(N3CCCC3)ccc2[N+](=O)[O-])c(=O)c2ccccc12,-2,-5,2,-3
CN(C)c1ncc(S(=O)(=O)c2ccccc2)c(-c2ccc(Cl)cc2Cl)n1,25,-2,x,-4
O=C(C1CCCN1S(=O)(=O)c1ccc(Cl)c(Cl)c1)N1CCCCC1 (stereo not drawn),5,14,6,-5
Brc1cccc(-c2nc(-c3ccncc3)no2)c1,43*,13,2,x

# Screens deposited in PubChem BioAssay by several laboratories.
